Compound activity (PubChem BioAssay)
PfGluPho inh = PfG6PD (Plasmodium falciparum) enzyme inhibition; PfGluPho enzyme, NADPH resazurin-diaphorase fluorescence; inhibition, % at 20 µM; 350,000 compounds, 0.78% hits; AID 504690;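 active = inhibition reaching at least a set limit at 20 µM in the primary screen, cut at about 59% in these data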
A3G deaminase = blocks human APOBEC3G single-stranded DNA deamination. Q9HC16. recombinant A3G, ssDNA deamination FAM/TAMRA fluorescence. inhibition, % at 20 µM. 330,000 compounds, 0.28% hits;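 active = inhibition of at least 40% at 20 µM, with no more than 30% in the related APOBEC3A deaminase screen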
Target sequence (Q9HC16 whole entry, looked up): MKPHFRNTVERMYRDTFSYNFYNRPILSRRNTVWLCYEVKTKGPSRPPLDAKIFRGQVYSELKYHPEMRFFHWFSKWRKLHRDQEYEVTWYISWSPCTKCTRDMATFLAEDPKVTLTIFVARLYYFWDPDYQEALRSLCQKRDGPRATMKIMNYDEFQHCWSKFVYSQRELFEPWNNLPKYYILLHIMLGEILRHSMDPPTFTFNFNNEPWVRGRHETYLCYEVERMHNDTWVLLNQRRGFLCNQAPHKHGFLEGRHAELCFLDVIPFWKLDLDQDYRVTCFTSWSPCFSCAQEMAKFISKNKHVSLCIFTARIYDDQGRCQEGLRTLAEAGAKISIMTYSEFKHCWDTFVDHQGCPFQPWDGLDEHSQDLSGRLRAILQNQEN
NadD inh = inhibitors of Staphylococcus aureus NadD. purified NadD enzyme, colorimetric absorbance read-out. inhibition, % at 20 µM. 360,000 compounds, 0.78% hits; in the data active = inhibition above about 26%
A3A deaminase = inhibitors of human APOBEC3A DNA deaminase | inhibition, % at 20 µM | recombinant A3A, FAM/TAMRA ssDNA deamination fluorescence | 330,000 compounds, 0.41% hits;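 active = at least 40% inhibition at 20 µM here, with at most 30% in a related deaminase screen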
Target sequence (P31941 whole entry, looked up): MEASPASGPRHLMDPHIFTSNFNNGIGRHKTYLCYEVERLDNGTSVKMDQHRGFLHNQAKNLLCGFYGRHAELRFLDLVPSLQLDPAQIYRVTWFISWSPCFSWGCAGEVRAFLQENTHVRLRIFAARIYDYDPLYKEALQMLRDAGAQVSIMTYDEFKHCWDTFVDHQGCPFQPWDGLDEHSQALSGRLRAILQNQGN
TAG inh = inhibitors of triacylglycerol accumulation | 230,000 compounds, 0.66% hits | AID 651582 | H9c2 cells, Nile Red lipid (TAG) fluorescence; cells loaded with 200 µM oleic acid | inhibition, % at 12.5 µM;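 active = pattern-corrected inhibition of lipid staining of at least 50% with the nuclear-stain viability signal not falling by more than 50%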
Cardio protect = modulators protecting cardiomyocytes from myocardial damage | protection from H2O2 cell death, % at 20 µM | 360,000 compounds, 0.63% hits | H9c2 cardiomyocytes, H2O2 injury protection, ATPLite, 2 h;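 active = compounds giving at least 50% protection of heart cells from peroxide-induced death in the single-dose screen, raw or plate-pattern-corrected value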
PfG6PD confirm = confirmation of Plasmodium falciparum G6PD inhibitors | inhibition, % at 20 µM | AID 504753 | recombinant PfGluPho, NADPH-diaphorase-resazurin fluorescence | 2,400 compounds, 34% hits | shares compounds with PfGluPho inh;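 active = inhibition of at least 50% at 20 µM in any single replicate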
Diaph ctr 10uM = diaphorase inhibition or oxidation at 10 uM NADPH | shares compounds with PfGluPho inh | diaphorase-coupled resazurin reduction, fluorescence, NADPH 10 uM | inhibition, % at 20 µM | 820 compounds, 39% hits | AID 504862;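 active = average inhibition reaching 50% or more with the compound at 20 µM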;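 note: resorufin red fluorescence formed as diaphorase reduces resazurin using NADPH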
Diaphorase 30uM = diaphorase inhibition or oxidation at 30 uM NADPH. shares compounds with PfGluPho inh. 820 compounds, 29% hits. inhibition, % at 20 µM. Diaphorase/resazurin coupled assay, resorufin fluorescence;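 active = inhibition averaging 50% or more, tested at 20 µM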
Numbers stand for hits; 0 = inactive; - = no result shown. This is a sample that favours compounds with a hit; in the whole collection about 2.9% have one here.

SMILES	PfGluPho inh	A3G deaminase	NadD inh	A3A deaminase	TAG inh	Cardio protect	PfG6PD confirm	others
Cn1ccnc1SCC(=O)NC1(C#N)CCCCC1	0	0	0	0	0	0	-
Oc1ccc(NCc2ccccc2OCc2ccccc2F)cc1	76.2	0	0	0	0	0	0
COc1ccc(C2Nc3cccc4cccc(c34)N2)cc1	69.4	0	39.3	0	0	0	0
COc1ccc(Br)cc1CNc1ccc(O)cc1	67.6	0	0	0	0	0	0
O=C(O)Cn1cnc2c(=S)nc[nH]c21	0	0	0	0	0	0	-
CC1(C(=O)NS(=O)(=O)c2cccc(Cl)c2)CCN1C(=O)C1(c2ccccc2)CC1 (stereo unspecified)	-	-	0	-	0	0	-
Cc1cccc(S(=O)(=O)Nc2cc(Cl)ccc2N2CCOCC2)c1	87.2	0	0	0	0	0	0
COc1ccc(CNC(=O)C2CCN(C(=O)[C@@H]3Cc4ccccc4CN3)CC2)cc1	0	0	0	0	-	0	-
O=C(NN1C(=O)/C(=C/C=C/c2ccco2)SC1=S)c1ccncc1	0	0	0	0	0	0	-
NC(=S)Nc1cc(Cl)cc(Cl)c1	0	0	0	0	0	0	-
COc1ncnc2c1oc1nc(C(C)C)c3c(c12)CC(C)(C)OC3	62	0	0	0	0	0	0
O=C(CCC(=O)Nc1ccc(Cl)cc1Cl)N/N=C/c1ccc([N+](=O)[O-])o1	62	0	0	0	-	0	0
CCN(CC)c1ccc(NC2=C(Cl)C(=O)c3ccccc3C2=O)cc1	0	-	0	-	-	0	-
Nc1c(C(=O)Nc2ccc(Cl)c(C(=O)O)c2)sc2nc3c(cc12)CCCC3	59	0	0	0	0	0	0
CCCCn1c(N)c(N(CC(C)C)C(=O)CCNC(=O)c2ccccc2Cl)c(=O)[nH]c1=O	0	0	0	0	0	0	-
O=C1NC[C@H](CCCCN2C[C@H](Cc3ccccc3)N(CCc3ccc(O)cc3)C(=O)C2=O)N(CCC2CCCCC2)C1=O	-	-	0	-	-	-	-
Cc1cc(NC(=O)c2oc3ccccc3c2C)ccc1-n1cnnn1	111.3	0	0	0	-	0	73.1	Diaph ctr 10uM=71.8;Diaphorase 30uM=0
CCOC(=O)/C(N=Nc1sc(C(=O)OCC)c(C)c1C(=O)OCC)=C(\C)O	-	0	-	0	-	-	-
CCCC(=O)NC1=C(Cl)C(=O)c2ccccc2C1=O	127.8	-	0	-	0	0	116.2	Diaph ctr 10uM=98.6;Diaphorase 30uM=97.2
COc1cc(/C=C2\CC/C(=C\c3cc(OC)c(O)c(OC)c3)C2=O)cc(OC)c1O	63.1	0	0	0	0	65.2	67.2	Diaph ctr 10uM=0;Diaphorase 30uM=0
CCn1c(SCC(=O)c2cc(C)n(-c3ccc(C(=O)OC)cc3)c2C)nnc1-c1cccnc1	90.3	0	0	0	0	0	0
Cc1cccc(NC(=O)c2ccc(N3CCOCC3)c([N+](=O)[O-])c2)n1	69.6	0	0	0	0	0	0
O=C(Nc1ccccc1)c1cc2ccccc2s1	71	-	0	-	0	0	0
Cc1cc(C)c(C)c(S(=O)(=O)N2CCN(c3ccc(O)cc3)CC2)c1C	0	0	0	0	0	0	-
COc1ccc(/C=C2\C(=O)NC(=O)c3ccccc32)cc1OC	69	-	0	-	0	0	0
SMILES	PfGluPho inh	A3G deaminase	NadD inh	A3A deaminase	TAG inh	Cardio protect	PfG6PD confirm	others
O=S(=O)(Nc1cc(Sc2cccc3cccnc23)c(O)c2ccccc12)c1ccc(F)cc1	98	-	-	-	-	-	85	Diaph ctr 10uM=0;Diaphorase 30uM=0
O=C(COC(=O)c1ccco1)Nc1nc2c(F)c(F)c(F)cc2s1	0	0	0	0	-	0	-
Cc1ccc(/C=C/C(=O)OCC(=O)c2ccc3c(c2)NC(=O)CO3)o1	71	0	0	0	0	0	0
O=C(NC1CCCCC1)C(c1ccc2ncccc2c1)N(Cc1ccc2c(c1)OCO2)C(=O)c1ccc2c(c1)OCCO2 (stereo unspecified)	0	0	0	0	-	0	-
CC1CCN(c2ccc(C(=O)Nc3ccc4c(c3)OCO4)cc2[N+](=O)[O-])CC1	61.6	0	0	0	0	0	0
Cc1ccc(N2CC(C(=O)OCC(=O)c3ccc([N+](=O)[O-])cc3)CC2=O)cc1 (stereo unspecified)	60	0	0	0	-	0	57	Diaph ctr 10uM=0;Diaphorase 30uM=0
Cc1onc(-c2ccccc2)c1C(=O)N/N=C/c1cccs1	62.3	0	0	0	0	0	0
O=C(NCCCN1CCOCC1)c1ccc(CSc2ccc(Cl)cc2)cc1	0	0	0	0	0	0	-
O=C(CN1C(=O)C(=O)N(Cc2ccco2)C1=O)NC1CCCCC1	0	0	0	0	0	0	-
CC(=O)N1CCN(S(=O)(=O)c2cccc(C(=O)N3CCN(S(=O)(=O)c4c(C)c(C)cc(C)c4C)CC3)c2)CC1	0	-	0	-	0	0	-
O=C(Nc1ccccc1C(=O)N/N=C/c1ccco1)c1ccccc1Cl	69.6	0	0	0	0	0	51.5	Diaph ctr 10uM=51.6;Diaphorase 30uM=0
COc1ccc(CCC(=O)NCCOc2ccccc2Cl)cc1	0	0	0	0	0	0	-
Cc1ccc(NS(=O)(=O)c2ccc3[nH]c(=O)c(=O)[nH]c3c2)cc1Cl	0	0	0	0	0	0	-
C=CCCC(=O)NC1CCCc2c1cnn2-c1ccccc1F (stereo unspecified)	0	0	0	0	0	0	-
Cc1ccc(S(=O)(=O)Nc2ccccc2N2CCCCC2)cc1	95.3	0	0	0	0	0	0
CCc1ccc(S(=O)(=O)/N=C2\C=CC(=O)c3ccccc32)cc1	-	0	-	0	-	-	-
CC(CCc1ccccc1)NC(=O)CN1CCN(c2ccc(O)cc2)CC1 (stereo unspecified)	66	0	0	0	0	0	0
COc1ccc(N(CC(=O)NN=C2CCCC2)S(=O)(=O)c2ccccc2)cc1	0	0	0	0	-	0	-
CCOC(=O)c1c(C)[nH]c(C(=O)N2CCC(C(=O)OCC)CC2)c1C	0	0	0	0	0	0	-
CCOC(=O)C1CCN(S(=O)(=O)c2cn(C)c(C)n2)CC1	0	0	0	0	0	0	-
CC(NC(=O)/C(C#N)=C/c1ccc([N+](=O)[O-])o1)c1ccccc1 (stereo unspecified)	92.2	0	0	0	-	0	69.0	Diaph ctr 10uM=64.1;Diaphorase 30uM=66.2
Cc1ccc(S(=O)(=O)Nc2ccccc2N2CCOCC2)cc1	61.8	0	0	0	0	0	0
C/C(CC1CC(C)OC1=O)=N\NC(N)=S (stereo unspecified)	0	0	0	0	0	0	-
COc1cccc(C(=O)NNC(=O)C(=O)Nc2cccc3ccccc23)c1	0	0	0	0	-	0	-
